SKKanGAS inh: S. pyogenes SKKanGAS growth inhibitors in kanamycin, primary screen, streptokinase expression inhibitor project, SKKanGAS strain, BacTiter-Glo luminescence | 6 h | inhibition, % at 7.5 µM | 300,000 tested, 1.3% active;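 active means mean replicate score, as percent of positive control median, at least 50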;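 further: strain carries kanamycin resistance gene driven by streptokinase promoter and grows in 40 µg/ml kanamycin; loss of luminescence reflects streptokinase promoter inhibition or plain growth inhibition; 0% = median of DMSO wells and 100% = positive control at its reference dose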
MPTP inh: mitochondrial permeability transition pore inhibitors, primary screen, biochemical, isolated mouse mitochondria, absorbance | Ca2+ swelling absorbance, 30 min | inhibition, % at 10 µM | 360,000 tested, 1.4% active | AID 602449, 2012;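 active means inhibition of 50% or more, scaled per plate between neutral and stimulator controls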;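 further: 0% = DMSO wells given calcium and 100% = 1 mM EGTA wells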
Mdm2 MdmX PPI: inhibitors of human Mdm2-MdmX association, primary screen, cell-based, luminescence, split luciferase, SaOS-2, uHTS. Protein Mdm4 (Homo sapiens) + E3 ubiquitin-protein ligase Mdm2 (Homo sapiens), …. SaOS-2 split-luciferase Mdm2/MdmX complementation. inhibition, % at 8 µM. 330,000 tested, 3% active. AID 485346, 2010;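 active means inhibition of at least 50% at 8 µM in the primary screen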
Target sequence (O15151 whole entry, looked up): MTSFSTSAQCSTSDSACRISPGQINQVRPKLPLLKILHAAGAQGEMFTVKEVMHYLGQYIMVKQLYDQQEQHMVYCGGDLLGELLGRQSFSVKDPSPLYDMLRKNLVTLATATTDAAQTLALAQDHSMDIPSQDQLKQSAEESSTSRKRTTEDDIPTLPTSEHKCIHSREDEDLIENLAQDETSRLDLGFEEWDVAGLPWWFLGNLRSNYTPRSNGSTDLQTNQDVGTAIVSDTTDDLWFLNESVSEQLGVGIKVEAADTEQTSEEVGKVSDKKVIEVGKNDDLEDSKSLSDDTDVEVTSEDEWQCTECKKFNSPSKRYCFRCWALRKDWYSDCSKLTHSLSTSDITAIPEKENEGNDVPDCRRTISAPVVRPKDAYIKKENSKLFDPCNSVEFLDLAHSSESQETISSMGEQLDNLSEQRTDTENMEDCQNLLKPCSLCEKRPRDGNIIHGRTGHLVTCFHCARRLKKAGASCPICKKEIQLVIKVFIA
Target sequence (Q00987 whole entry, looked up): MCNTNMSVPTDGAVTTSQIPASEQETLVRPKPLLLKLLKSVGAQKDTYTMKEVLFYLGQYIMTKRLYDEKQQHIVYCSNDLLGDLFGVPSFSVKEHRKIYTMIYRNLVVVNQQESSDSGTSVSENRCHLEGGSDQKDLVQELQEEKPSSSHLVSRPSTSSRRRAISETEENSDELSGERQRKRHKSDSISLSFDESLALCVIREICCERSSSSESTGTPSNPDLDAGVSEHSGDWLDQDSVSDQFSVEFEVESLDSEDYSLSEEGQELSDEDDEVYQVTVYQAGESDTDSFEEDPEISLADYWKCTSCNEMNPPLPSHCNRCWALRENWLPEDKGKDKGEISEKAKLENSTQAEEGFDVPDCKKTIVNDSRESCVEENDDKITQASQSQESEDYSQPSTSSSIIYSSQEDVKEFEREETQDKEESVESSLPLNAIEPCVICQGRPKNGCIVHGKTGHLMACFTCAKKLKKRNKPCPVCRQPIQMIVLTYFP
CSC inhib: cancer stem cell viability inhibitors, primary screen, luminescence; cancer stem cell-like cells viability; inhibition, % at 7.5 µM; 300,000 tested, 1.1% active; in the data active means inhibition above about 75%; tested in HMLE shEcad cells
Beta cell apopt: inhibitors of cytokine-induced beta cell apoptosis, primary screen, luminescence; protection from apoptosis, % (test concentration not listed); 300,000 tested, 0.8% active; INS-1E cytokine-induced death, ATP luminescence, 48 h; percent of positive-control rescue, neutral wells zero;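 active means Every replicate reaches about 75%, or at least half do and their mean reaches it too, limit read from the data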;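 further: 0% = cytokine-treated negative control wells and 100% = positive control rescue; higher means more ATP so stronger rescue from cytokine killing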
GRIN3A LBD mod: binders of NR3A ligand-binding domain, primary screen, biophysical, differential scanning fluorimetry, uHTS. Glutamate receptor ionotropic, NMDA 3A (GRIN3A) ligand-binding domain. NR3A LBD differential scanning fluorimetry, Tm shift; 0% = protein alone, 100% = glycine-bound protein. Tm shift relative to glycine control, % at 25 µM. 340,000 tested, 2.5% active. AID 1259313, 2017;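 active means melting temperature shift of at least 10% of the positive control shift, at one fixed dose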
The depositor's hits bear a star; . = no result shown. This is a sample that favours compounds with a hit; in the whole collection about 6.9% have one here.

SMILES	SKKanGAS inh	MPTP inh	Mdm2 MdmX PPI	CSC inhib	Beta cell apopt	GRIN3A LBD mod
COc1ccc(S(=O)(=O)n2nc(-c3ccc(Cl)cc3)cc2N)cc1OC	3.0	2.1	34.7	-5.9	-20.5	14.2*
COc1ccc(C(=O)Nc2ccc(C(=O)Nc3nccs3)cc2)cc1[N+](=O)[O-]	2.3	0.0	29.5	-6.3	-9.1	22.2*
COC(=O)Cn1c2ccc(OC)cc2c2nc3ccccc3nc21	-4.0	3.3	41.5	-11.3	-2.6	1.8
O=C(Nc1ccc2c(c1)Cc1ccccc1-2)c1cccnc1	-3.0	0.4	-87.5	10.0	8.8	21.4*
O=C(Nc1ccc(NC(=O)c2cccs2)cc1)c1ccc2c(c1)OCO2	0.9	0.1	45.5	0.6	-2.9	13.7*
CC(=O)c1ccccc1NC(=O)C1CCCN(C(=O)c2ccc(Cl)cc2)C1 (stereo not drawn)	.	-0.9	10.4	.	-1.4	-1.6
O=C(Nc1ccccc1)Nc1cccc(NC(=O)Nc2ccccc2)c1F	-7.0	0.5	15.5	7.9	6.6	24.3*
CCCCNC(=O)c1onc(CSc2ccc(OC)cc2)c1C(=O)O	15.8	-0.3	13.1	1.7	-4.5	11.5*
O=C(Nc1cc(-c2ccccc2)[nH]n1)c1ccc(Cl)cc1	75.0*	11.2	1.2	60.0	-0.8	18.5*
Cc1ccc(-c2c(C(=O)NCc3ccc(F)cc3)oc(=O)c3ccccc23)cc1	-5.8	2.7	-3.7	5.0	-8.9	14.4*
CC(=O)Nc1ccc(-c2csc(Nc3ccccn3)n2)cc1	-17.1	0.3	-292.9	-7.1	5.2	29.9*
CSc1nc2ccc(NC(=O)c3cccs3)cc2s1	.	1.4	-100.2	3.0	-1.1	20.2*
CCN(CC)C(=O)C1=C(C)N(Cc2ccc(OC)cc2)C(=O)C(CC(=O)NCCCN(C)C)C1 (stereo not drawn)	.	0.9	.	.	.	.
O=C(NCc1ccccc1)C1=C[C@H](c2csc3ccccc23)C[C@H](OCCCCO)O1	16.8	-2.2	43.8	15.5	74.8*	-3.9
COc1cc(OC)cc(C(=O)Nc2nnc(-c3cccnc3)o2)c1	-2.4	-0.3	18.3	10.5	2.2	4.6
CCCCCC(=O)N1C[C@H](n2cc(-c3ccc(F)cc3)nn2)[C@@H](O)C[C@@H]1c1ccc(C)cc1	.	1.3	.	.	.	.
CCCCN(C(=O)CN1C(=O)C2CCCCC2C1=O)c1c(N)n(CCC)c(=O)[nH]c1=O (stereo not drawn)	0.2	-2.7	-8.1	.	-3.3	-1.6
CCN(CC(=O)Nc1ccccc1C(F)(F)F)C(=O)CCS(=O)(=O)c1ccc(Cl)cc1	-7.2	-0.8	-2.7	-4.7	-4.6	-0.9
COc1cccc(N2C(=O)C3NN=C(C(=O)CN4C(=O)c5ccccc5C4=O)C3C2=O)c1 (stereo not drawn)	52.3*	1.4	-19.6	-7.8	-1.7	1.4
CC(C)CCNC(=O)C(=O)NCC1OCCCN1S(=O)(=O)c1cccs1 (stereo not drawn)	4.7	0.2	3.5	-8.8	-0.3	-1.2
CNC(=S)N(Cc1ccc(OC)cc1)C1CC(=O)N(c2ccc(OC)cc2)C1=O (stereo not drawn)	.	-1.3	-11.8	3.0	3.1	18.3*
Cc1ccc(NNC(=O)c2cc(C)on2)c(C)c1	-1.1	2.7	-24.7	26.1	-0.4	3.7
O=C([O-])c1cc(-c2ccccc2)cc(-c2ccccc2)[n+]1Cc1ccccc1	1.9	.	17.3	-0.1	122.4*	.
CCCOc1ccc(N2C(=O)CC(N(CCc3ccc(OC)c(OC)c3)C(=S)Nc3ccccc3)C2=O)cc1 (stereo not drawn)	20.3	2.3	19.1	67.9	47.6	5.3
O=C(Nc1nc(-c2cccs2)cs1)c1ccc([N+](=O)[O-])o1	.	4.7	34.8	90.2*	-11.0	-5.0
SMILES	SKKanGAS inh	MPTP inh	Mdm2 MdmX PPI	CSC inhib	Beta cell apopt	GRIN3A LBD mod
O=C(/C=C/c1ccc2c(c1)OCCCO2)c1ccc2ccccc2c1O	0.6	2.3	15.5	94.8*	-6.5	31.9*
Cn1c2c(c(=O)n(C)c1=O)C(c1ccc(C(F)(F)F)cc1)CC(=O)N2 (stereo not drawn)	4.2	-1.7	-13.7	3.4	6.2	-0.6
Clc1ccc(Sc2oc(/C=N/n3cnnc3)cc2Br)cc1	.	11.5	2.0	-12.1	-11.7	-0.7
CCCCCCCOc1ccc(OC(=O)c2cccnc2)cc1	-1.8	3.8	25.5	95.5*	1.5	0.5
N#CCCN(C(=O)COC(=O)COc1ccccc1Cc1ccccc1)c1ccccc1	.	-0.2	-0.1	-6.9	-2.9	3.1
O=C(N/N=C/C(Br)=C/c1ccccc1)c1cnccn1	-6.0	0.4	20.8	14.2	-8.1	-1.5
CCCN1CCc2nc(SCC(=O)Nc3ccc(C)c(Cl)c3)[nH]c(=O)c2C1	1.4	-2.0	21.2	-5.9	-1.6	-7.6
CCc1c(C2(O)CCCCC2)[nH]c2ccc(C#N)cc12	11.6	1.6	23.9	19.7	.	-10.9
O=C(NNC(=S)NC(=O)c1ccccc1Cl)c1cccc([N+](=O)[O-])c1	41.0	2.8	-23.9	-0.4	2.7	-7.6
Cc1nnc(-c2ccc(Oc3ccc(Br)cc3)c([N+](=O)[O-])c2)o1	-0.9	-0.4	3.0	139.1*	0.3	1.5
CCOC(=O)c1c(C)oc2c1c(C(c1cccnc1)N1CCCCC1)c(O)c1ccccc12 (stereo not drawn)	1.2	1.4	-60.7	28.8	-0.9	-0.1
O=C(c1ccccc1)N1CCN=C1SCc1ccc([N+](=O)[O-])cc1	-5.8	0.5	-3.1	0.8	.	24.2*
CN(C)CCCNC(=O)c1cc(Br)ccc1O	1.1	-0.3	8.3	-4.6	-4.2	-0.9
COCCNC(=O)c1cc(S(=O)(=O)N(C)C2CCCCC2)ccc1Cl	.	-1.4	.	.	.	.
O=C(CC1S/C(=N/N=C/c2cccs2)NC1=O)Nc1ccc(Cl)c(Cl)c1 (stereo not drawn)	46.8	-2.3	17.8	-7.4	-1.5	28.5*
Cc1ccc(-c2cc(C(=O)N/N=C/c3c[nH]c4ccccc34)n[nH]2)o1	2.5	-0.2	13.4	30.2	2.3	27.7*
CN1C(=O)c2cccc3c(S(N)(=O)=O)ccc1c23	-2.6	0.9	24.1	-1.8	.	2.1
Fc1cccc(F)c1-n1c(CN2CCCCC2)csc1=S	5.9	3.0	38.1	39.2	0.9	1.8
CCc1nnc(NC(=O)CSc2ccc(-c3nc4ccccc4[nH]3)cn2)s1	1.0	0.1	-18.0	4.2	5.6	19.0*
O=C(Nc1cccc(Cl)c1)C1COc2ccccc2O1 (stereo not drawn)	-0.6	-0.9	-16.6	-6.5	-4.8	-1.4
CC1CCCN(C(=O)COC(=O)CNC(=O)c2ccc(Br)cc2)C1 (stereo not drawn)	-9.8	-0.5	-12.0	-7.8	-3.4	-0.3
Cc1cc([N+](=O)[O-])c2[nH]c(C(=O)N/N=C/c3ccccc3C(=O)O)c(-c3ccccc3)c2c1	31.1	2.5	.	.	.	29.2*
CC(=O)c1sc2nc(-c3ccc(C)cc3)c3c(c2c1N)CCCC3	5.9	3.6	-9.7	36.3	9.1	10.0*
CC1(c2ccc(O)cc2)NC(=O)N(c2ccccc2)N1 (stereo not drawn)	0.3	-0.5	14.5	108.6*	-3.1	-4.3

Screening results (PubChem)
